# Screening data deposited in PubChem by several laboratories.
# Compounds with a hit are over-represented: about 7% of the library has one in this group of screens.
# AHR activator = AHR activators, primary screen, cell-based, luminescence, luciferase reporter, human | 320,000 tested, 2.5% active | AID 2796, 2010 | Aryl hydrocarbon receptor (Homo sapiens), P35869 | activation, % at 5 µM | AHR-responsive luciferase reporter cells; in the data active = activation above about 47%;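 note: 0% = vehicle wells and 100% = reference agonist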
# rCAG binder = binders of r(CAG) RNA repeats, primary screen, biochemical, fluorescence; r(CAG) RNA repeat, TO-PRO-1 dye displacement fluorescence; 370,000 tested, 1.3% active; inhibition, % at 3 µM;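 active = inhibition above the plate cutoff, the mean of all test compounds on that plate plus 3 SD, cut at about 35% in these data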;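 note: 0% = DMSO alone and 100% = 100 µM mitoxantrone as full dye displacement; higher means more dye released from RNA so lower well fluorescence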
# ADAM17 inh = ADAM17 inhibitors, primary screen, biochemical, QFRET. Disintegrin and metalloproteinase domain-containing protein 17 (Homo sapiens), P78536. recombinant ADAM17, EDANS/DABCYL FRET peptide cleavage. inhibition, % at 6.95 µM. 370,000 tested, 0.83% active. AID 720648, 2013;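 active = inhibition above the mean of compounds lying between control limits plus 3 SD, set per campaign, cut at about 8.5% in these data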;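 note: 0% = DMSO-only wells as the low control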
# proKLK7 act = proKLK7 zymogen activators, primary screen, biochemical, fluorescence intensity; purified proKLK7, EDANS-DABCYL substrate fluorescence; 100% is mature enzyme control, 0% vehicle; activation, % at 7 µM; 370,000 tested, 0.9% active; AID 652039, 2013;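 active = activation above the mean of all tested compounds plus 3 SD, computed per campaign excluding outliers beyond control limits, cut at about 13% in these data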
# ADAM10 inh = human ADAM10 inhibitors, primary screen, biochemical, QFRET, HTS. Disintegrin and metalloproteinase domain-containing protein 10 (Homo sapiens), O14672. inhibition, % at 7 µM. 370,000 tested, 0.62% active. AID 720582, 2013. recombinant ADAM10, EDANS/DABCYL FRET peptide cleavage, 3 h;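 active = inhibition above a per-campaign cutoff equal to the mean of compounds falling between control-based bounds plus 3 SD, cut at about 20% in these data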;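 note: 0% = DMSO wells while the 100% control is not disclosed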
# Target sequence (O14672 214-748 limits assumed): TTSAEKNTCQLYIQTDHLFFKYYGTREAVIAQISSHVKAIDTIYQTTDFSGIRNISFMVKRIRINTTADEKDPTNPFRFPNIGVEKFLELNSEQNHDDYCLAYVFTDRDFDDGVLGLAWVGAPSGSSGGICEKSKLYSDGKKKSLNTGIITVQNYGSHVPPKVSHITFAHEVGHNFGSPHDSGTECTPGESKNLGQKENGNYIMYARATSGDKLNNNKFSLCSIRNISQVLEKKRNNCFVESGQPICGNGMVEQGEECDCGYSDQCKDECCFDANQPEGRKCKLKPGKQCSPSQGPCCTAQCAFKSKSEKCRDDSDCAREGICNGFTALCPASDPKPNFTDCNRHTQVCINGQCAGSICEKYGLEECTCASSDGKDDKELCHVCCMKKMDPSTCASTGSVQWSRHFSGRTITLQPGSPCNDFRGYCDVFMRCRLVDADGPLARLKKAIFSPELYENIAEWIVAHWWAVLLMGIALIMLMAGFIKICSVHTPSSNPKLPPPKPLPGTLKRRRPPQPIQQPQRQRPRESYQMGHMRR
# GRIN3A LBD mod = binders of NR3A ligand-binding domain, primary screen, biophysical, differential scanning fluorimetry, uHTS. NR3A LBD differential scanning fluorimetry, Tm shift; 0% = protein alone, 100% = glycine-bound protein. Tm shift relative to glycine control, % at 25 µM. 340,000 tested, 2.5% active;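 active = melting temperature shift of at least 10% of the positive control shift, at one fixed dose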
# * marks the source's active call; other numbers are inactive results; i = inactive; · = no result given; ! = a repeat was not active.
SMILES,AHR activator,rCAG binder,ADAM17 inh,proKLK7 act,ADAM10 inh,GRIN3A LBD mod
Cc1csc(NC(=O)CSc2nc(=O)[nH]c3c2CCCC3)n1,3.6,-0.5,-4.4,-0.1,-5.5,-0.2
COC(=O)[C@]12C[C@H](CC(=O)NCCC(C)C)C(=O)N(Cc3ccc(Cl)cc3Cl)C1=C[C@H](C1CCCC1)O[C@@H]2C,·,1.2,5.2,-0.2,4.4,·
C[C@@H]1CCCCO[C@H](CN(C)C)[C@H](C)CN([C@@H](C)CO)C(=O)c2cc(NC(=O)Nc3ccc(C(F)(F)F)cc3)ccc2O1,·,2.6,1.6,0.2,2.4,·
N#Cc1nc(COc2ccccc2F)oc1NCCCn1ccnc1,71.4*,4.5,0.3,-0.2,7.4,-0.1
Cc1cccc(NC(=O)Nc2c(-c3ccc(C(F)(F)F)cc3)nc3ncccn23)c1,·,9.4,-8.9,-2.8,-39.4,·
COc1ccc(OC)c(C(=O)CSc2nnc(Cc3cccs3)n2CCc2ccccc2)c1,59.4*,-1.6,1.8,0.7,7.2,1.5
Cc1cc(Cl)ccc1OCc1cn2cccnc2n1,-3.8,2.0,-15.9,0.6,-26.8,-1.6
COc1ccc(C(=O)c2c3ccccc3[n+]([O-])n2CCC(N)=O)cc1,4.1,6.1,-2.2,0.0,-10.2,-2.2
Cc1ccc(CNC(=O)COc2ccc(S(=O)(=O)N3CCOCC3)cc2)cc1,0.2,-1.1,-3.0,-0.3,2.5,10.1*
Cc1ccccc1CNC1CCC12CCC(c1ccccc1)CC2 (configuration not stated),·,·,-0.7,·,2.8,·
O=C(Nc1ccc(-c2csc(Nc3ccccc3)n2)cc1)c1cc([N+](=O)[O-])cc(C(F)(F)F)c1,23.0,7.6,2.6,-0.1,6.1,24.2*
COc1ccc(NC(=O)Nc2cc3oc4ccccc4c3cc2OC)cc1,73.6*,14.2,-15.6,-1.1,-43.7,13.1*
COc1ccc(NC(=O)COC(=O)Cc2c[nH]c3ccccc23)cc1Cl,19.8,3.9,-0.9,0.4,-10.3,19.8*
O=C(CCC1CCCCC1)Nc1nncs1,17.8,0.3,1.6,0.4,-2.8,-2.4
CCOC(=O)c1ccc(Oc2cn[nH]c2-c2ccc(O)cc2O)cc1,1.2,5.8,6.5,0.1,11.8,28.6*
C=CCn1c(-c2sc3nc(C)cc(C)c3c2N)n[nH]c1=S,100.4*,3.8,-19.9,3.9,-47.4,1.0
Cc1cc(C)nc(N/N=C/c2ccc(N3CCOCC3)cc2)n1,11.8,-4.0,-1.5,-1.1,-7.5,-1.5
O=C(N/N=C/c1ccncc1)c1sc2ccccc2c1Cl,7.4,5.7,-0.6,-1.2,0.0,13.1*
Cc1ccc(CNC(=O)Cn2c(=O)c3sccc3n(Cc3ccc([N+](=O)[O-])cc3)c2=O)cc1,-2.2,1.6,0.5,0.1,-1.1,30.6*
COCCn1c(SCC(=O)N2CCC(C)CC2)nc2c(c1=O)SCC2,-1.0,-5.0,-0.3,0.8,-11.6,11.1*
CCCCN1C(=O)c2ccccc2NC1c1ccc(OC)c(COc2ccc(NC(C)=O)cc2)c1 (configuration not stated),·,·,-275.6,·,i,·
CC1CCCN(c2cccc3c2S(=O)(=O)N(Cc2cccc(F)c2)[C@@H](C)[C@H](c2ccccc2)O3)C1 (some centres not stated),·,2.5,-1.6,0.5,-12.1,·
Cc1cccc(/C(N)=N/OC(=O)c2ccc(Br)o2)c1,71.0*,2.3,2.8,0.1,5.9,-6.1
O=c1oc2c(CN3CCOCC3)c(O)ccc2c2ccccc12,5.3,2.5,-5.4,1.1,0.3,-0.5
O=C(Nc1cccc(Cl)c1)c1nc[nH]c1C(=O)NCCCNC(=O)c1[nH]cnc1C(=O)Nc1cccc(Cl)c1,34.1,5.9,-3.3,0.0,2.1,22.6*
SMILES,AHR activator,rCAG binder,ADAM17 inh,proKLK7 act,ADAM10 inh,GRIN3A LBD mod
Cc1[nH]c2ccccc2c1CC(=O)Nc1ccc(Nc2cccnc2)c(-c2ccc(Cl)c(Cl)c2)c1,·,14.0,-3.5,-5.2,-19.3,·
CCOc1ccc(S(=O)(=O)NCCN2CCOCC2)c2ccccc12,0.8,0.8,0.4,0.0,5.7,1.4
Cc1ccc(NC(=O)Cn2nnc(C(=O)NCc3ccc(Cl)cc3)c2N)cc1F,0.3,2.3,-3.7,-0.5,6.1,13.4*
COc1ccc(CNCc2ccc(C(F)(F)F)cc2)cc1OC,6.0,-4.9,-2.8,-0.1,5.8,-4.6
CSc1nnc(C)c(/C=C/Nc2ccc(F)cc2)n1,37.3,7.1,0.0,0.1,-2.8,-1.5
Cc1nc2c(o1)CCc1ccccc1C2N1CCN(C)CC1 (configuration not stated),-0.5,-0.9,-5.7,0.0,-17.0,13.0*!
CCn1c(=O)cc(OCC(=O)NCc2cccs2)c2ccccc21,67.9*,-2.7,-3.3,-0.3,-8.8,-2.5
CCOC(=O)c1c(Nc2ccccc2OCCOC)n[nH]c1C,48.2*,-0.3,-4.9,0.0,4.6,-1.1
Cc1ccc(OCC(=O)Sc2ccc(C)cc2)cc1,-3.7,-2.0,5.0,-0.6,14.2,15.0*
Oc1ccc(Nc2ncnc3c2oc2ccccc23)cc1,3.4,1.5,-1.5,0.1,-3.6,16.4*
NC(=O)c1cccc(-c2cc(Nc3ccc(OC(F)(F)F)cc3)ncn2)c1,-12.5,2.9,-8.0,0.5,-36.3,25.1*
Cc1cc(C(=O)NN=Cc2c(C)[nH]c3ccccc23)c(C)o1,57.2*,3.6,-8.4,-1.0,-16.4,-6.2
Cc1cc(NC(=O)c2cc3ccccc3o2)ccc1NC(=O)c1ccccc1,0.4,1.1,-45.5,0.4,-74.3,16.2*
Cn1cc([C@]2(O)C(=O)Nc3ccc(OC(F)(F)F)cc32)c2ccccc21,·,0.6,0.6,1.9,1.6,·
CC(=O)Nc1nc2cc3c(cc2s1)OCO3,54.3*,3.2,2.4,-0.1,-3.6,-1.1
OC1(c2cccc(C(F)(F)F)c2)CCN(c2ncnc3c2[nH]c2ccccc23)CC1,54.4*,0.2,-11.7,-0.6,-53.7,3.4
O=C(N[C@@H](Cc1cccnc1)C(=O)N1CCC[C@H]1C(=O)NCCc1ccccc1Cl)c1ccc(Cl)c(Cl)c1,·,4.2,-3.0,1.2,-5.2,·
COc1cc(NC(=O)c2cc3ccccc3cc2O)c(OC)cc1Cl,52.4*,47.0*,-37.7,-207.0,-66.5,33.0*
CN(C)C(=S)NC(=S)Nc1ccc2ccccc2c1,·,12.4,2.4,-0.8,-10.0,20.9*
C=CCn1c(O)c(N=O)c2ccccc21,19.0,0.6,-3.7,1.2,0.4,-4.2
COc1ccc(NC(=O)CCCNC(=O)c2ccc(Cl)cc2)cc1S(=O)(=O)N1CCCCC1,·,1.5,4.4,-0.2,-5.4,12.0*
